In all, about 290,000 compounds went through this assay and about 27,000 (9.3%) were called active. Cut-off read from the data, not from the text of the source: active = inhibition mostly above about 28% (no sharp cut-off); inactive = mostly below about 43%. The full list was thinned out, with actives kept by preference.
Assay: A qHTS for Small Molecule Inhibitors of Shiga Toxin; for inhibition: 0% is about no effect
Details: Vero cells, Shiga toxin protein synthesis inhibition reporter; at 38.7 µM, active compounds read high

SMILES	inhibition
COC(=O)c1ccc(CN2CCCC(C(=O)Nc3cccc(-n4cnnn4)c3)C2)cc1 (centres undefined)	-11.4% (inactive)
CSc1nnc(C2CCCN(CC(=O)Nc3ccccc3N3CCOCC3)C2)n1C(C)C (centres undefined)	-9.97% (inactive)
O=C(CSc1nnc(-c2cccnc2)n1CCc1ccccc1)NCc1ccccc1	9.64% (inactive)
O=C(O)c1[nH]c2ccccc2c1C(c1cccc(O)c1)c1c(C(=O)O)[nH]c2ccccc12	-5.15% (inactive)
COc1ccc(OCc2cn3c(C)cc(C)nc3n2)cc1	48.1% (active)
COc1cccc(CNc2ncc(-c3ccccc3)n2C)c1	20.5% (active)
COc1ccccc1CN1CCNC(=O)C1CC(=O)N(C)CC1CCOCC1 (centres undefined)	-2.77% (inactive)
Cc1ccc(-c2noc(CSc3nnc(-c4ccncc4)n3-c3ccc(F)cc3)n2)cc1	-6.83% (inactive)
CCOCCCN(C)C1CCN(C(=O)c2oc3ccccc3c2NC(=O)COc2cccc(C)c2)CC1	-8.02% (inactive)
CCN(c1ccccc1)S(=O)(=O)c1cc2c(cc1C)n(C)c(=O)c(=O)n2C	10.4% (inactive)
O=C(Nc1ccccc1)/C(=C/c1ccc([N+](=O)[O-])cc1)NC(=O)c1ccccc1	0.876% (inactive)
COc1ccccc1N1CCN(c2ncnc3sc(C)c(-c4ccccc4)c23)CC1	54.8% (inactive)
COC(=O)[C@@H]1CC(O)CN1C(=O)C12CC3CC(CC(C3)C1)C2 (some centres undefined)	4.2% (inactive)
NS(=O)(=O)c1cccnc1Nc1cccc(Cl)c1	15.1% (inactive)
CCOC(=O)C(C)n1cnc2sc(C)c(C)c2c1=O (centres undefined)	17.6% (inactive)
Cc1cc(S(=O)(=O)N2CCOCC2)ccc1OCC(=O)Nc1cccc(C(F)(F)F)c1	-13.1% (inactive)
C/C(=N/OC(=O)c1ccc(Br)cc1)c1ccc(C)cc1	6.54% (inactive)
Cc1ccc(CSc2nsc(C)c2C#N)cc1	31.1% (active)
Cc1cccc(-c2nnc(SCC(=O)O)n2Cc2ccccc2)c1	-7.35% (inactive)
Cc1cccc([C@@H]2[C@@H]3C(=O)N(C)C(=O)[C@@H]3[C@@H]3C(=O)Nc4ccccc4C(=O)N23)c1	-2.83% (inactive)
CCCN1CCN(C(=O)CCCNC(=O)c2ccc(Cl)cc2)CC1	-8.41% (inactive)
O=C(O)c1ccc(/C=N/Nc2nc(N3CCCCC3)nc(N3CCCCC3)n2)cc1	-6.74% (inactive)
CCCOC(=O)Nc1sc2c(c1C(=O)OCC)CCC2	-17.5% (inactive)
CCCN1C2CCCC1CC(NC(=O)c1cccc(OC)c1)C2 (centres undefined)	12.9% (inactive)
O=C(NCC1CCCO1)c1ccc2ccccc2n1 (centres undefined)	69.8% (active)

SMILES	inhibition
NC(=O)CSc1nnc(NC(=O)c2ccc(Br)o2)s1	15.2% (inactive)
Cc1cccc(C)c1N1C(=O)CN(Cc2ccccc2)C1=S	-4.26% (inactive)
CCC(=O)Nc1cccc(NC(=O)CSc2nnnn2C2CCCC2)c1	-2.63% (inactive)
COc1ccc(C(=O)Cc2cnn(-c3ccccc3)c2)c(O)c1	104% (active)
CN(C)c1ccc(CNC(=O)CN2C(=O)COc3ccc(S(=O)(=O)N4CCCC4)cc32)cc1	-2.88% (inactive)
O=C1OCCN1C(=O)[C@H]1[C@H](c2ccc(Cl)cc2)C(c2cccc(Cl)c2)=NN1c1ccc(Br)cc1	inactive
O=[N+]([O-])c1ccc(N2CCN(c3ccc(F)cc3)CC2)cn1	20.3% (inactive)
CCOC(=O)CSc1nc2sc3c(c2c(=O)[nH]1)CC(C)(C)OC3	-6.92% (inactive)
CCN1C(=O)/C(=C2\SC(N3CCCCC3)=NC2=O)c2ccccc21	52.1% (active)
CC(C)CCC(C)NC(=O)c1ccc2nccnc2c1 (centres undefined)	95.5% (active)
c1ccc(-c2csc(N3CCc4ccccc4C3)n2)cc1	57.4% (inactive)
N/C(=N\OC(=O)Cc1ccc([N+](=O)[O-])cc1)c1ccccn1	124% (active)
CCOC(=O)C1CN(S(=O)(=O)c2ccc(OC)cc2)c2cc(Cl)ccc2O1 (centres undefined)	-12.8% (inactive)
O=C(NCCSc1ccccc1)c1ccco1	80.2% (active)
C/C(=N\NC(=O)c1cccnc1)c1ccc(-c2ccccc2)cc1	20.1% (inactive)
O=C(c1cccc(C(=O)N2CCN(c3ccc(F)cc3)CC2)c1)N1CCN(c2ccc(F)cc2)CC1	-8.51% (inactive)
OC(c1nc2ccccc2[nH]1)C(O)C(O)C(O)c1nc2ccccc2[nH]1 (centres undefined)	19.2% (inactive)
CCNC(=O)COC(=O)CCNC(=O)c1cccc(C)c1	43.3% (inactive)
CCOC(=O)N1CCN(C(=O)C(=O)Nc2sc3c(c2C#N)CC(C)(C)OC3)CC1	-6.06% (inactive)
O=C1CCC(C(=O)N2CCN(c3ccccc3Cl)CC2)CN1CC1CCCCC1 (centres undefined)	-2.81% (inactive)
Cc1ccc(CNC(=O)CCN2C(=O)[C@@H]3Cc4ccccc4CN3C2=O)cc1	8.09% (inactive)
Cc1nc(N2CCN(c3ccccn3)CC2)c2c(C)c(C(=O)Nc3ccc(F)cc3)sc2n1	-7.13% (inactive)
COc1cccc(CNS(=O)(=O)c2csc(C(N)=O)c2)c1	9.09% (inactive)
O=[N+]([O-])c1ccc(N/N=C/c2ccccc2)cc1	60.4% (active)

Reference: PubChem BioAssay AID2315 (National Center for Advancing Translational Sciences (NCATS), 2010)
